Test results published in the supplement of paper PMC10849652.
Targets with a hit are over-represented here; the source holds about 8,800 in all. About 0.5% of all pairs of compound and target were hits.

How the values were obtained:
Experiment in all cases: log2 fold change, soluble protein after heating vs DMSO (PISA); higher = thermal stabilisation; K562 lysate, 10 uM; active = over 0.2 and 3.5 SD of the protein, either way, in both replicates (recomputed)
alvocidib = compound: CN1CC[C@H](c2c(O)cc(O)c3c(=O)cc(-c4ccccc4Cl)oc23)[C@H](O)C1 [alvocidib]
In short: (§1)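 A 30 min treatment with 10 μM compound was applied to crude K562 extract at 1 mg/mL protein in PBS pH 7.4 with 1 mM MgCl2. Heating for 3 min spanned 48°C-58°C, after which aliquots were pooled, adjusted to 0.5% NP-40 at 4°C and spun at 21,000xg for 90 min. TMTpro 16plex LC-MS/MS of the supernatant, with channel sums equalised, gave values recorded as log-two fold change in thermal stability against solvent controls, from duplicates.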

Tubastatin A = compound: CN1CCc2c(c3ccccc3n2Cc2ccc(C(=O)NO)cc2)C1 [Tubastatin A]
In short: as §1

[1] = compound: CNC(=O)C1=CC=CC=C1NC2=NC(=NC=C2Cl)NC3=C(C=C(C=C3)N4CCOCC4)OC
In short: as §1

defactinib = compound: CNC(=O)c1ccc(Nc2ncc(C(F)(F)F)c(NCc3nccnc3N(C)S(C)(=O)=O)n2)cc1 [defactinib]
In short: as §1

[2] = compound: CNc1nc(-c2ccc3c(N)n[nH]c3c2)cc(N2C[C@@H](C(=O)NC3CCCCC3)CC[C@H]2C)n1
In short: as §1

encorafenib = compound: COC(=O)N[C@@H](C)CNc1nccc(-c2cn(C(C)C)nc2-c2cc(Cl)cc(NS(C)(=O)=O)c2F)n1 [encorafenib]
In short: as §1

[3] = compound: COC(=O)[C@H](CCSC)NC(=O)C1=C(C=C(C=C1)NC[C@H](CS)N)C2=CC=CC=C2
In short: as §1

alisertib = compound: COc1cc(Nc2ncc3c(n2)-c2ccc(Cl)cc2C(c2c(F)cccc2OC)=NC3)ccc1C(=O)O [alisertib]
In short: as §1

[4] = compound: COc1cc2nc(-c3cc(F)ccc3O)nc(N[C@@H]3CNC[C@H]3C(C)(C)O)c2cc1OC
In short: as §1

gefitinib = compound: COc1cc2ncnc(Nc3ccc(F)c(Cl)c3)c2cc1OCCCN1CCOCC1 [gefitinib]
In short: as §1

lapatinib = compound: CS(=O)(=O)CCNCc1ccc(-c2ccc3ncnc(Nc4ccc(OCc5cccc(F)c5)c(Cl)c4)c3c2)o1 [lapatinib]
In short: as §1

pictilisib = compound: CS(=O)(=O)N1CCN(Cc2cc3nc(-c4cccc5[nH]ncc45)nc(N4CCOCC4)c3s2)CC1 [pictilisib]
In short: as §1

crizotinib = compound: C[C@@H](Oc1cc(-c2cnn(C3CCNCC3)c2)cnc1N)c1c(Cl)ccc(F)c1Cl [crizotinib]
In short: as §1

[5] = compound: C[C@H](C1=CC=C(C=C1)C(=O)NC2=C3C=CNC3=NC=C2)N
In short: as §1

duvelisib = compound: C[C@H](Nc1ncnc2nc[nH]c12)c1cc2cccc(Cl)c2c(=O)n1-c1ccccc1 [duvelisib]
In short: as §1

gandotinib = compound: Cc1cc(Nc2cc(CN3CCOCC3)c3nc(C)c(Cc4ccc(Cl)cc4F)n3n2)n[nH]1 [gandotinib]
In short: as §1

tozasertib = compound: Cc1cc(Nc2cc(N3CCN(C)CC3)nc(Sc3ccc(NC(=O)C4CC4)cc3)n2)n[nH]1 [tozasertib]
In short: as §1

doramapimod = compound: Cc1ccc(-n2nc(C(C)(C)C)cc2NC(=O)Nc2ccc(OCCN3CCOCC3)c3ccccc23)cc1 [doramapimod]
In short: as §1

bafetinib = compound: Cc1ccc(NC(=O)c2ccc(CN3CC[C@H](N(C)C)C3)c(C(F)(F)F)c2)cc1Nc1nccc(-c2cncnc2)n1 [bafetinib]
In short: as §1

[6] = compound: Cc1cccc(CC(=O)N2CCc3c2ccc(-c2cn(C)c4ncnc(N)c24)c3F)n1
In short: as §1

Measured: log2 fold change

FANCD2 isoform 1 (UniProt Q9BXW9)
UniProt Q9BXW9, sequence (Q9BXW9 whole entry, looked up): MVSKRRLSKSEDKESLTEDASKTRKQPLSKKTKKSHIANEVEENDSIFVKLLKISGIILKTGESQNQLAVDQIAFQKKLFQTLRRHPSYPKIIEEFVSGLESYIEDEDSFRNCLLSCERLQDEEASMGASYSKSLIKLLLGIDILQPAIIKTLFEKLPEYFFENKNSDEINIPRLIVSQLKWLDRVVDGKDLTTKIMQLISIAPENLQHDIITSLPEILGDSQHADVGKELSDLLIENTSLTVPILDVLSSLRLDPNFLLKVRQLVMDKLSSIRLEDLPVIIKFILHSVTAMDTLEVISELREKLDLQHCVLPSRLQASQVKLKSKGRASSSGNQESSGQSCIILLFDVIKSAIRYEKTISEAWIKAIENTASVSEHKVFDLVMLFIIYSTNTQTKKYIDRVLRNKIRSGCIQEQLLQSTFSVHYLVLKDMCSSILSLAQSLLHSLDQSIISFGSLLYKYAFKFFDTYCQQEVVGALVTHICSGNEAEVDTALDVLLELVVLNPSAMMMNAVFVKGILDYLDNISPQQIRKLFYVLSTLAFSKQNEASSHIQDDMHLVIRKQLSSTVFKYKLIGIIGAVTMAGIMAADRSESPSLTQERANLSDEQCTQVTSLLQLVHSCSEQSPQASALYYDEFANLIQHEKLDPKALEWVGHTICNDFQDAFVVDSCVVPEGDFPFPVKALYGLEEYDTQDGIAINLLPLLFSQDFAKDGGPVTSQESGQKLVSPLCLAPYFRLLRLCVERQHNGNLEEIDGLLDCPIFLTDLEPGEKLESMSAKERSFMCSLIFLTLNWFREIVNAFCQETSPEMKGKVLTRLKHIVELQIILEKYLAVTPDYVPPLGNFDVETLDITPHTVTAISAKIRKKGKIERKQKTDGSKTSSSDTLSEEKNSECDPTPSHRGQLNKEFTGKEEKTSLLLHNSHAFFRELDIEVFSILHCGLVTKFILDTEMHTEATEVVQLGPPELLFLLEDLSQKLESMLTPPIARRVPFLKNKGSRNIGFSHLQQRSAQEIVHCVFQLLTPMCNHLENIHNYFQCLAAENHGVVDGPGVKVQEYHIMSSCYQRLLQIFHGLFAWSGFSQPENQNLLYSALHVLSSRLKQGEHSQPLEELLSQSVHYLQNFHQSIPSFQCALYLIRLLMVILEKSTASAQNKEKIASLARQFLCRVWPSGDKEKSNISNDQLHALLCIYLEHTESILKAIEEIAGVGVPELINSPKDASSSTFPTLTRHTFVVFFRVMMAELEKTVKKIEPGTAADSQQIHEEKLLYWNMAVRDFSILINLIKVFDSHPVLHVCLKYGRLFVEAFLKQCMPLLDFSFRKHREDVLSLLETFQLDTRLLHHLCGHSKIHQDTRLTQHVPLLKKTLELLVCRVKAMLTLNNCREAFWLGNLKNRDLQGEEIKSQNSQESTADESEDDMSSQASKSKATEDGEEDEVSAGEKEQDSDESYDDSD
active: [6] 0.279
inactive: alvocidib 0 | Tubastatin A -0.082 | [1] -0.001 | defactinib -0.044 | [2] 0.147 | encorafenib -0.059 | [3] 0.096 | alisertib 0.001 | [4] 0.023 | gefitinib 0.009 | lapatinib -0.092 | pictilisib -0.037 | crizotinib -0.221 | [5] -0.086 | duvelisib -0.032 | gandotinib 0.132 | tozasertib -0.069 | doramapimod -0.023 | bafetinib -0.079

FTSJ3 (UniProt Q8IY81)
inactive: alvocidib 0.031 | Tubastatin A -0.073 | [1] -0.018 | defactinib 0.026 | [2] 0.007 | encorafenib -0.028 | [3] 0.031 | alisertib 0.005 | [4] -0.036 | gefitinib 0.004 | lapatinib 0.013 | pictilisib 0.023 | crizotinib -0.037 | [5] -0.031 | duvelisib -0.01 | gandotinib -0.019 | tozasertib -0.019 | doramapimod -0.025 | bafetinib 0.013 | [6] 0.031

GAPVD1 isoform 6 (UniProt Q14C86)
UniProt Q14C86, sequence (Q14C86 whole entry, looked up): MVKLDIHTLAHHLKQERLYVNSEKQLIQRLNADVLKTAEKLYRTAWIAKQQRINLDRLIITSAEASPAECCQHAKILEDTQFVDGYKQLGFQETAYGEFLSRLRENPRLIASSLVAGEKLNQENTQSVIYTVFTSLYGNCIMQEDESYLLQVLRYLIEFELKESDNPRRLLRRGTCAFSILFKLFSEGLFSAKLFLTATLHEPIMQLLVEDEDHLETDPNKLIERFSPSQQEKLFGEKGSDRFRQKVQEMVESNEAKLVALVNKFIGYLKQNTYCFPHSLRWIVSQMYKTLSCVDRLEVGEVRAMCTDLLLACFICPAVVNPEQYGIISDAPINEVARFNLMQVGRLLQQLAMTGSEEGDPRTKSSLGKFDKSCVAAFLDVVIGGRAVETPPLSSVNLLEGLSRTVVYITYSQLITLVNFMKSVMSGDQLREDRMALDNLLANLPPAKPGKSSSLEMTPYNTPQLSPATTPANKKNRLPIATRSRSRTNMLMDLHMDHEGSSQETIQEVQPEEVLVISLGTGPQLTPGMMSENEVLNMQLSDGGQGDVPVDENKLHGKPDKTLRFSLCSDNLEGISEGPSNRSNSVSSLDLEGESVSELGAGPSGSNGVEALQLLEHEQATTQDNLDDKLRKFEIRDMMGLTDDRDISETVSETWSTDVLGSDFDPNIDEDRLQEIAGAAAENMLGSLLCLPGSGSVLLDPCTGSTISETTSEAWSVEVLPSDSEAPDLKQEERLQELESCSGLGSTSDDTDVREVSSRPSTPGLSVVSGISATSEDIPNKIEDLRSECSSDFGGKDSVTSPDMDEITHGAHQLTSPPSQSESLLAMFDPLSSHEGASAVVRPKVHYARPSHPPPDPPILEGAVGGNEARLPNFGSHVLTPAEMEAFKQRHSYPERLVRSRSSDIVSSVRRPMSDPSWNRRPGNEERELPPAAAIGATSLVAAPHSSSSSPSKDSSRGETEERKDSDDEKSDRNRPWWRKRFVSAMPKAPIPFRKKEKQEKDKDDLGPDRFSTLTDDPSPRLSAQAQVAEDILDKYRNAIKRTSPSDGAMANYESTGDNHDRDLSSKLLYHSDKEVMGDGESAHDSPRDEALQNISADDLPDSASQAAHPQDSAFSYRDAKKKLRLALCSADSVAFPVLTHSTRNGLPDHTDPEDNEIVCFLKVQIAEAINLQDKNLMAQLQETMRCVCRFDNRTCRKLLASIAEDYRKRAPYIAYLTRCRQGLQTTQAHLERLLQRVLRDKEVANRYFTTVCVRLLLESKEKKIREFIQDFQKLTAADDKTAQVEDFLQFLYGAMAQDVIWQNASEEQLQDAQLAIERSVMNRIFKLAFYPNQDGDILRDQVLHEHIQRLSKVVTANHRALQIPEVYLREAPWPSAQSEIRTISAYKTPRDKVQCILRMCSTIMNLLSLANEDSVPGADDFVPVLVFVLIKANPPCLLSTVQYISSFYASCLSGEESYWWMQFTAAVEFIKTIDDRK
inactive: alvocidib 0.01 | Tubastatin A -0.112 | [1] 0.015 | defactinib 0.018 | [2] -0.04 | encorafenib 0.014 | [3] 0.097 | alisertib 0.005 | [4] -0.017 | gefitinib -0.012 | lapatinib 0 | pictilisib -0.017 | crizotinib -0.023 | [5] 0.054 | duvelisib 0.011 | gandotinib -0.088 | tozasertib -0.002 | doramapimod 0.025 | bafetinib -0.022 | [6] -0.018

FADS3 (UniProt Q9Y5Q0)
UniProt Q9Y5Q0, sequence (Q9Y5Q0 whole entry, looked up): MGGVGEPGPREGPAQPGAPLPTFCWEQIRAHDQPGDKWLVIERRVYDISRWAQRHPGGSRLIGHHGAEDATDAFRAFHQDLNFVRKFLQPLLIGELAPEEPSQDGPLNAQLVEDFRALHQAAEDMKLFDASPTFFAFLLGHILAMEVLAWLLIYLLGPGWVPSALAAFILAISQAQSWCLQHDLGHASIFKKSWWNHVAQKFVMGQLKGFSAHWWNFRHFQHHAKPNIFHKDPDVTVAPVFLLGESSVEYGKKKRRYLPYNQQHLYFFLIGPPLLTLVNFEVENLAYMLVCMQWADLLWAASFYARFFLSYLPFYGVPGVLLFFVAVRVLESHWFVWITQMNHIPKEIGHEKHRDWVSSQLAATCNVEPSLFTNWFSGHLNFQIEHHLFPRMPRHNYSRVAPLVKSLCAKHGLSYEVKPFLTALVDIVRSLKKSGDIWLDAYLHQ
inactive: alvocidib -0.051 | Tubastatin A 0.1 | [1] -0.047 | defactinib 0.198 | [2] -0.08 | encorafenib 0.097 | [3] 0.096 | alisertib 0 | [4] 0 | gefitinib 0.063 | lapatinib 0.13 | pictilisib -0.014 | crizotinib -0.065 | [5] -0.322 | duvelisib -0.09 | gandotinib 0 | tozasertib 0.079 | doramapimod -0.001 | bafetinib -0.131 | [6] -0.309

FBLL1 (UniProt A6NHQ2)
inactive: alvocidib -0.009 | Tubastatin A -0.049 | [1] -0.036 | defactinib 0.047 | [2] 0.081 | encorafenib 0.042 | [3] 0.056 | alisertib 0.012 | [4] 0.005 | gefitinib 0.035 | lapatinib 0.014 | pictilisib -0.076 | crizotinib -0.041 | duvelisib 0.059 | gandotinib 0.028 | tozasertib 0.047 | doramapimod -0.013 | bafetinib -0.075 | [6] 0.053
active: [5] -0.277

EHD2 (UniProt Q9NZN4)
UniProt Q9NZN4, sequence (Q9NZN4 whole entry, looked up): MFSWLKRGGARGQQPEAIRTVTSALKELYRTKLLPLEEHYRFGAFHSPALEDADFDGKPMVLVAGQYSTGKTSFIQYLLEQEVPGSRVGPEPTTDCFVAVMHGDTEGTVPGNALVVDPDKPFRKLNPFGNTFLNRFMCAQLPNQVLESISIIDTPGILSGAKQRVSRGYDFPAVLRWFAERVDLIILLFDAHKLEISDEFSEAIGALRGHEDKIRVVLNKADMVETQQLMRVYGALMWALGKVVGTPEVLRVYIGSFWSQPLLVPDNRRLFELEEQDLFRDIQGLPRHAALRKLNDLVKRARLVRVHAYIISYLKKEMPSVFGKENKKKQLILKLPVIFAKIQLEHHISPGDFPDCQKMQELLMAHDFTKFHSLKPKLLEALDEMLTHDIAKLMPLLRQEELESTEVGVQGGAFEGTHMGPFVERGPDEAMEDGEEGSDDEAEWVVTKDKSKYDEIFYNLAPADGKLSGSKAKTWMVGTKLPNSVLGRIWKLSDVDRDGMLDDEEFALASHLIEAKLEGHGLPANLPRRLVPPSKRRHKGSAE
inactive: alvocidib -0.012 | Tubastatin A -0.051 | [1] 0.055 | defactinib 0.032 | [2] -0.037 | encorafenib 0.001 | [3] 0.246 | alisertib -0.015 | [4] 0.071 | gefitinib -0.04 | lapatinib -0.047 | pictilisib -0.052 | crizotinib -0.033 | [5] 0.004 | duvelisib 0.026 | gandotinib -0.117 | tozasertib -0.004 | doramapimod 0.02 | bafetinib -0.063 | [6] 0.017

GEMIN5 (UniProt Q8TEQ6)
inactive: alvocidib 0.023 | Tubastatin A -0.21 | [1] 0.027 | defactinib 0.031 | [2] -0.007 | encorafenib 0.011 | [3] 0.057 | alisertib 0.014 | [4] -0.019 | gefitinib -0.032 | lapatinib -0.025 | pictilisib -0.006 | crizotinib -0.069 | [5] -0.029 | duvelisib 0.001 | gandotinib -0.087 | tozasertib 0.009 | doramapimod 0.012 | bafetinib -0.053 | [6] 0.017

DUS2 (UniProt Q9NX74)
inactive: alvocidib 0.056 | Tubastatin A -0.084 | [1] 0.013 | defactinib 0.016 | [2] -0.045 | encorafenib -0.027 | alisertib -0.007 | [4] 0.013 | gefitinib 0.026 | lapatinib -0.033 | pictilisib 0.04 | crizotinib 0.041 | [5] -0.032 | duvelisib 0.018 | gandotinib -0.051 | tozasertib 0.011 | doramapimod -0.01 | bafetinib -0.017 | [6] -0.009
active: [3] 0.352

GFPT1 (UniProt Q06210)
inactive: alvocidib 0.022 | Tubastatin A -0.075 | [1] 0.011 | defactinib 0.01 | [2] 0.012 | encorafenib -0.012 | [3] 0.134 | alisertib 0.005 | [4] 0.007 | gefitinib -0.013 | lapatinib -0.001 | pictilisib -0.026 | crizotinib -0.033 | [5] 0.009 | duvelisib -0.002 | gandotinib -0.066 | tozasertib -0.013 | doramapimod -0.001 | bafetinib -0.031 | [6] 0.007

GALNT2 (UniProt Q10471)
UniProt Q10471, sequence (Q10471 whole entry, looked up): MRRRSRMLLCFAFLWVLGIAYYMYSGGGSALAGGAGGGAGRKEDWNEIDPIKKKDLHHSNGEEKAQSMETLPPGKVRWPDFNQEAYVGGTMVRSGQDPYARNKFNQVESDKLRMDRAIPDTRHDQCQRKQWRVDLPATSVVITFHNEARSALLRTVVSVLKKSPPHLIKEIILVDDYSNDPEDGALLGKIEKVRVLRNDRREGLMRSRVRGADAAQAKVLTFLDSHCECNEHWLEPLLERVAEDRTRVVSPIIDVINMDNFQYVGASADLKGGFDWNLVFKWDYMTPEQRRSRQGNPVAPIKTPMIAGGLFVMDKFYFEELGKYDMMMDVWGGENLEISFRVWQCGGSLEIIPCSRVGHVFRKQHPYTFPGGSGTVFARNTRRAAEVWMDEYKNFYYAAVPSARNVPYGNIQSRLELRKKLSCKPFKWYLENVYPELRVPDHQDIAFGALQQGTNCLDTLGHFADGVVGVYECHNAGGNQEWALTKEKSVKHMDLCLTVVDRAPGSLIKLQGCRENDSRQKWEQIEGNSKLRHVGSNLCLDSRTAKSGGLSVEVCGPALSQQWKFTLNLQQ
active: gandotinib 0.272
inactive: alvocidib -0.069 | Tubastatin A 0.073 | [1] -0.004 | defactinib 0.008 | [2] -0.057 | encorafenib 0.048 | [3] -0.047 | alisertib 0.028 | [4] -0.021 | gefitinib -0.021 | lapatinib -0.016 | pictilisib -0.039 | crizotinib 0.009 | [5] -0.074 | duvelisib -0.044 | tozasertib 0.047 | doramapimod -0.014 | bafetinib -0.002 | [6] 0.18

ENO2 (UniProt P09104)
active: alvocidib -0.279 | [5] -0.358 | [6] 0.264
inactive: Tubastatin A 0.024 | [1] -0.018 | defactinib -0.007 | [2] 0.073 | encorafenib 0.032 | [3] 0.086 | alisertib -0.025 | [4] -0.014 | gefitinib -0.021 | lapatinib 0.01 | pictilisib 0.012 | crizotinib -0.009 | duvelisib 0.04 | gandotinib 0.214 | tozasertib -0.111 | doramapimod -0.012 | bafetinib -0.014

FAM98A (UniProt Q8NCA5)
UniProt Q8NCA5, sequence (Q8NCA5 whole entry, looked up): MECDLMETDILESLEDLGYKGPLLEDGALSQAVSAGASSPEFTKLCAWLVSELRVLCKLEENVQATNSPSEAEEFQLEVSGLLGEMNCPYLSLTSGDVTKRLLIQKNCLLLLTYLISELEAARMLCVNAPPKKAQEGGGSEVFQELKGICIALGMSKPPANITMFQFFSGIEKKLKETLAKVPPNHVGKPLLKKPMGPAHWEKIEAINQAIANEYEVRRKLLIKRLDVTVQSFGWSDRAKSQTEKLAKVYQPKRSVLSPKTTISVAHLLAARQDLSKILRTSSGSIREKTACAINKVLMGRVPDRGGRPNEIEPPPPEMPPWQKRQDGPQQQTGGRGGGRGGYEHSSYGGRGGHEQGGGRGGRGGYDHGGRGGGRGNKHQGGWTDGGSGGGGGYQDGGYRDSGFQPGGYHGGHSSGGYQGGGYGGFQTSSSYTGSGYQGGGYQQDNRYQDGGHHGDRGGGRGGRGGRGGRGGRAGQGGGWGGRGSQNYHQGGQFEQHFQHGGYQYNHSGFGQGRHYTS
inactive: alvocidib 0.042 | Tubastatin A -0.04 | [1] 0.028 | defactinib 0.01 | [2] 0.086 | encorafenib -0.004 | [3] 0.025 | alisertib -0.028 | [4] -0.014 | gefitinib 0.037 | lapatinib 0.001 | pictilisib -0.024 | crizotinib 0.007 | [5] 0.074 | duvelisib -0.024 | gandotinib -0.059 | tozasertib 0.023 | doramapimod -0.015 | bafetinib 0.012 | [6] 0

EEF1AKNMT (UniProt Q8N6R0)
inactive: alvocidib 0.009 | Tubastatin A -0.102 | [1] 0.051 | defactinib -0.012 | [2] -0.015 | encorafenib 0.005 | [3] 0.076 | alisertib -0.02 | [4] 0.027 | gefitinib -0.031 | lapatinib -0.006 | pictilisib -0.046 | crizotinib -0.123 | [5] 0.017 | duvelisib 0.03 | gandotinib -0.133 | tozasertib -0.029 | doramapimod 0.074 | bafetinib -0.014 | [6] -0.024

FYCO1 isoform 4 (UniProt Q9BQS8)
inactive: alvocidib -0.052 | Tubastatin A 0 | [1] -0.001 | defactinib -0.002 | [2] -0.006 | encorafenib 0.033 | [3] 0.024 | alisertib 0.018 | [4] 0.018 | gefitinib 0.016 | lapatinib -0.005 | pictilisib -0.018 | crizotinib -0.018 | [5] -0.114 | duvelisib 0.036 | gandotinib 0.229 | tozasertib 0.021 | doramapimod -0.009 | bafetinib -0.019 | [6] 0.176

FAM118B (UniProt Q9BPY3)
inactive: alvocidib -0.023 | Tubastatin A -0.058 | [1] -0.002 | defactinib 0.037 | [2] -0.009 | encorafenib 0.026 | [3] -0.048 | alisertib -0.011 | [4] -0.043 | gefitinib 0.016 | lapatinib 0.022 | pictilisib -0.013 | crizotinib -0.093 | [5] -0.022 | duvelisib 0.045 | gandotinib -0.044 | tozasertib -0.008 | doramapimod 0.048 | bafetinib 0.008 | [6] 0.037

FECH isoform 2 (UniProt P22830)
inactive: alvocidib 0.028 | Tubastatin A -0.123 | [1] 0.485 | defactinib -0.056 | [2] 0.664 | encorafenib -0.064 | [3] -0.091 | alisertib -0.191 | [4] 0.225 | gefitinib 0.503 | lapatinib -0.099 | pictilisib 0.64 | crizotinib 0.027 | [5] -0.12 | duvelisib -0.022 | gandotinib 0.418 | tozasertib 0 | doramapimod -0.015 | bafetinib 0.557 | [6] -0.036
